Test [1] can be described thus: optical density shifts of acrAB sulA E. coli – strain DRC41, OD650, 48 h, E. coli filamentation inducer project, primary screen (AID 1152).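 Also: E. coli MC1000 strain DRC41 lacking acrAB efflux pump and sulA.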 Particulars: higher = more signal, called active from +8 up or from −8 down.
Test [2] is described as follows: probe aLefty1 binding on compound microarray – biochemical, small-molecule microarray, 635/667 nm fluorescence, primary screen (AID 1153).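 Also: score merges spot fluorescence with signal-to-noise ratio from the scanned slide images.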 Particulars: higher = more signal.
Test [3] is described as follows: plasmodial surface anion channel blockers, osmotic lysis – cell-based, P. falciparum Indochina, OD700, 1 h, primary screen (AID 1154). The note with it: P. falciparum Indochina infected RBC osmotic lysis, higher = more signal, called active from +8 up or from −8 down.
A short description of test [4]: plasmodial surface anion channel blockers, osmotic lysis – cell-based, P. falciparum Indochina, OD700, 2 h, primary screen (AID 1155).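 Also: lysis reports solute entry through the parasite surface anion channel PSAC.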 The note with it: P. falciparum Indochina infected erythrocytes, higher = more signal, called active from +8 up or from −8 down.
Test [5] can be described thus: changes in parasitized red cell lysis, either direction – P. falciparum Indochina, OD700, 3 h, PSAC antagonist project, primary screen (AID 1156). Particulars: P. falciparum-infected erythrocytes, osmotic lysis, higher = more signal, called active from +8 up or from −8 down.
Test [6] in a line: plasmodial surface anion channel blockers, osmotic lysis – cell-based, P. falciparum Indochina, OD700, 18 h, primary screen (AID 1157). The note with it: P. falciparum Indochina infected erythrocytes, osmotic lysis OD700, 18 h; higher = more signal, called active from +8 up or from −8 down.
Test [7] in a line: S6 kinase pathway phospho-S6 level changes – cell-based, A549, cytoblot, luminescence, serum-stimulated, primary screen (AID 1158).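 Also: serum-stimulated A549 lung adenocarcinoma cells; signal is phosphorylated S6 detected by cytoblot immunostaining with HRP secondary.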 Particulars: 5 h, higher = more signal.
Test [8] concerns the target NADPH oxidase 2 (Homo sapiens) (UniProt P04839). In words: compounds shifting NOX2 Amplex Red fluorescence – cell-based, HEK293-NOX2, PMA-stimulated, NOX inhibitor project, primary screen (AID 1159). Also: test concentration not given here. The note with it: 45 min, higher = more signal, called active from +8 up or from −8 down.
Test [9] concerns the target NADPH oxidase 4 (Homo sapiens) (UniProt Q9NPH5). In words: compounds shifting NOX4 Amplex Red fluorescence – cell-based, HEK293-NOX4, tetracycline-induced, NOX inhibitor project, primary screen (AID 1160). The note with it: HEK293-NOX4, Amplex Red H2O2 fluorescence, 45 min; higher = more signal, called active from +8 up or from −8 down.
In test [10] the target is NADPH oxidase 5 (Homo sapiens) (UniProt Q96PH1). Description: compounds shifting NOX5 Amplex Red fluorescence – cell-based, HEK293-NOX5, NOX inhibitor project, primary screen (AID 1161). The note with it: HEK293-NOX5, ionomycin, 45 min, higher = more signal.
Test [11] is described as follows: compound effects on lung adenocarcinoma cell viability – A549, calcein-AM fluorescence, 48 h, basal, profiling panel (AID 1162). Also: test concentration not given here. The note with it: higher = more signal.
Test [12] in a line: compound effects on differentiated 3T3-L1 adipocyte viability – cell-based, 3T3-L1 adipocytes, calcein-AM fluorescence, 48 h, basal, profiling panel (AID 1163). Also: test concentration not given here. The note with it: 3T3-L1 adipocytes viability, higher = more signal.
A short description of test [13]: compound effects on hepatocellular carcinoma cell viability – HepG2, calcein-AM fluorescence, 48 h, basal, profiling panel (AID 1164). Also: test concentration not given here. The note with it: higher = more signal.
Test [14] is described as follows: compound effects on multiple myeloma cell viability – MM1S, calcein-AM fluorescence, 48 h, basal, profiling panel (AID 1165).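 Also: viability of MM1S multiple myeloma cells under basal unstimulated conditions; test concentration not given here.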 Particulars: higher = more signal.
A short description of test [15]: calcein-AM signal in unstimulated myeloma cells – cell-based, calcein-AM fluorescence, 48 h, PK04 Diversity Set, profiling panel (AID 1166).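 Also: cells grown under basal conditions without added stimulus; test concentration not given here.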 Particulars: RPMI8226 myeloma viability, higher = more signal.
The nature of test [16]: JC-1 mitochondrial signal, unstimulated HepG2 cells – cell-based, JC-1 fluorescence, 24 h, 100 nL compound, profiling panel (AID 1167). Also: test concentration not given here. Particulars: HepG2 mitochondrial potential, higher = more signal.
The nature of test [17]: JC-1 mitochondrial signal, unstimulated adipocytes – cell-based, JC-1 fluorescence, 3T3-L1 adipocytes, 24 h, 100 nL compound, profiling panel (AID 1168). Also: test concentration not given here. Particulars: JC-1 mitochondrial fluorescence, higher = more signal, called active from +8 up or from −8 down.
Test [18] is described as follows: JC-1 mitochondrial signal, unstimulated myeloma cells – cell-based, JC-1 fluorescence, RPMI8226, 24 h, 100 nL compound, profiling panel (AID 1169). Also: test concentration not given here. Particulars: JC-1 mitochondrial potential fluorescence, higher = more signal.
Test [19] is described as follows: JC-1 mitochondrial signal, unstimulated MM1S myeloma – cell-based, JC-1 fluorescence, 24 h, 100 nL compound, profiling panel (AID 1170). Also: test concentration not given here. The note with it: MM1S mitochondrial potential, higher = more signal.
Test [20] in a line: resazurin metabolic signal in A549 cells – cell-based, resazurin fluorescence, 24 h, PK04 Diversity Set, profiling panel (AID 1171). Also: test concentration not given here. The note with it: A549 viability, higher = more signal, called active from +8 up or from −8 down. For orientation: Alamar Blue is a resazurin reagent that responds to reducing activity.

The values that follow come from PubChem BioAssay.

Active and inactive are the calls of the source.

NADPH oxidase 4 (Homo sapiens), sequence (Q9NPH5 whole entry, looked up): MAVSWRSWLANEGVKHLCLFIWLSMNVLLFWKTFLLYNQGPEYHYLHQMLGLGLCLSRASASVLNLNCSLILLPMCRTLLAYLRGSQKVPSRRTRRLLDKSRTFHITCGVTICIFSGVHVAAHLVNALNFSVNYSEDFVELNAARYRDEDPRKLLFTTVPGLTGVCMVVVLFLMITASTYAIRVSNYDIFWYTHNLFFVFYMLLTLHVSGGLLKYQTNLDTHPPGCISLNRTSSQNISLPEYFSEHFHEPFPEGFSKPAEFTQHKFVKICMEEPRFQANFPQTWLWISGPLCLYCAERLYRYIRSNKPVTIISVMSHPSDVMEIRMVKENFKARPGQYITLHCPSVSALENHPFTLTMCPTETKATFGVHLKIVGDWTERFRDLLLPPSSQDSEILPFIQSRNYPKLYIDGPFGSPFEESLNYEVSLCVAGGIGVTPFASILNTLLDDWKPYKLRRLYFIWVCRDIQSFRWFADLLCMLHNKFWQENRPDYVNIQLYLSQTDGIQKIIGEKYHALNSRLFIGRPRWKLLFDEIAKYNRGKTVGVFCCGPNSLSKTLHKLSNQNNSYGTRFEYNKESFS
NADPH oxidase 2 (Homo sapiens), sequence (P04839 whole entry, looked up): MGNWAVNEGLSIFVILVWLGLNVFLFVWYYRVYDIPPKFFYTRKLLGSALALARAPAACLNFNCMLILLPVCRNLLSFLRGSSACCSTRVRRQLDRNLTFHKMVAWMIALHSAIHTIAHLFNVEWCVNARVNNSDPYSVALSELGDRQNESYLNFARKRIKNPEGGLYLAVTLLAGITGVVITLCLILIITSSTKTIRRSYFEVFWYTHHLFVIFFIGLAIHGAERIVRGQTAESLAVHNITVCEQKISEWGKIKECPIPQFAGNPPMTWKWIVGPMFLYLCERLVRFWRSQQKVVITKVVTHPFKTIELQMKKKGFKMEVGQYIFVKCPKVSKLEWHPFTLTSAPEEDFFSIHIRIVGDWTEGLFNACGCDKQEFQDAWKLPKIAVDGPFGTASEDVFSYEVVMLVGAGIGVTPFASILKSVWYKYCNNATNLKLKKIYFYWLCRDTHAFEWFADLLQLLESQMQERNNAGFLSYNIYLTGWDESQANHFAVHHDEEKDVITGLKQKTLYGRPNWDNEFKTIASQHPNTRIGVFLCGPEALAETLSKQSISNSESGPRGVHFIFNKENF
NADPH oxidase 5 (Homo sapiens), sequence (Q96PH1 whole entry, looked up): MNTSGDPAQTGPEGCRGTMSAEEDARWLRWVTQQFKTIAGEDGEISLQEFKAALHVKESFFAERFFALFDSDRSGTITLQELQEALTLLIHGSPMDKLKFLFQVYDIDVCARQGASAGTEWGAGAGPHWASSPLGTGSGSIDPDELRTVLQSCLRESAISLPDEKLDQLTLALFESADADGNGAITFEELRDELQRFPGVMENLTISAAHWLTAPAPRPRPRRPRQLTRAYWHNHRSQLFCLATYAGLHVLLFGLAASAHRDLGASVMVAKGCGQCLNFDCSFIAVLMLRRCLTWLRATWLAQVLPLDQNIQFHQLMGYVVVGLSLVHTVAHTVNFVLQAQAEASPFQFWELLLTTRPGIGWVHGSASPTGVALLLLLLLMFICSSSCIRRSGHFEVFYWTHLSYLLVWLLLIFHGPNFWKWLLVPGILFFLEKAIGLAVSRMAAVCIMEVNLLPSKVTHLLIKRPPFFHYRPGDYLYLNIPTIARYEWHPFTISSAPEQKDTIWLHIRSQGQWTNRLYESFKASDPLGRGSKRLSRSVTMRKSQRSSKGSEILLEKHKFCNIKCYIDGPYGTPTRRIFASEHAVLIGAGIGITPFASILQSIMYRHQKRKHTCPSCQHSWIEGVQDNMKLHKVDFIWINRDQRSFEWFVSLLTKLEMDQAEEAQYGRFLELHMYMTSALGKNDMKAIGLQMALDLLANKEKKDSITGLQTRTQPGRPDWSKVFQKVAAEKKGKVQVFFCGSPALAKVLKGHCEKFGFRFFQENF

With `CCOC(=O)[C@H]1C/C=C/C[C@H](C(=O)OCC)C(=O)O[C@H]2[C@@H](OC)O[C@H](CO)[C@@H](OC(=O)CCc3ccccc3)[C@@H]2OC1=O`, the z-score is -0.142 (inactive) in test [1]; 0.955 (inactive) in test [3]; 0.175 (inactive) in [4]; -0.518 (inactive) in [5]; 0.386 (inactive) in test [6]; -0.0947 in test [7]. Besides, the z-score in test [8] is 0.281 (inactive); in [9], 0.273 (inactive); in test [10] it was 0.541; in [11], 0.837; in [12], 0.342; in [13], 0.957. Also, the z-score in test [14] was 0.269; in test [15], 0.331; in test [16], 0.957; in test [17], 0.352 (inactive); in test [18], 0.655; in test [19], -0.533. Besides, the z-score in [20] is -0.553 (inactive). For the same compound, the composite z-score in test [2] is 1.63.

For `O=C1O[C@@H](c2ccccc2)[C@@H](c2ccccc2)N2[C@@H](c3ccccc3OCCO)[C@]3(C(=O)Nc4ccc(C#CC5=CCCCC5)cc43)[C@@H](C(=O)NC[C@H](O)c3ccccc3)[C@H]12`, the z-score in test [1] is 2 (inactive); in test [3], 0.996 (inactive); in test [4], 0.526 (inactive); in test [5] it was -2.18 (inactive); in test [6], 0.0195 (inactive); in [7] it was 0.581. Also, the z-score in [8] is 1.74 (inactive); in [9], 1.1 (inactive); in test [10], 2.55; in [11] it was -1.37; in test [12] it was 1.68; in test [13] it was -3.07. In addition, the z-score in test [14] is -3.25; in test [15], -4.07; in [16] it was -2.4; in test [17], 2.81 (inactive); in test [18], -0.664; in test [19], -2. For the same compound, in test [20], the z-score is -1.46 (inactive). In addition, in [2], the composite z-score worked out at 0.277.

Consider `CN1C(=O)C2C=CC(C(O)Cc3ccccc3)N(N(c3ccccc3)c3ccccc3)C2C1=O` (stereo not given), for which the z-score in test [1] is -1.29 (inactive); in test [3] it was 1.15 (inactive); in test [4], 1.09 (inactive); in test [5], 0.449 (inactive); in test [6], 0.679 (inactive); in test [7], -1.07. Besides, the z-score was -0.0622 (inactive) in test [8]; -0.198 (inactive) in test [9]; 0.158 in [10]; 1.02 in [11]; -1.5 in test [12]; 1.35 in test [13]. Besides, the z-score in test [14] was -0.64; in test [15], 0.0338; in test [16] it was 1.37; in test [17] it was -0.833 (inactive); in test [18], 0.257; in [19], -0.871. Besides, the z-score in [20] is -0.69 (inactive). In test [2], the composite z-score was found to be 0.137.

As for `O=C1O[C@@H](c2ccccc2)[C@@H](c2ccccc2)N2[C@@H](c3ccccc3OCCO)[C@]3(C(=O)Nc4ccc(C#CCCO)cc43)[C@@H](C(=O)Nc3nc4ccccc4s3)[C@H]12`, the z-score was 1.4 (inactive) in test [1]; 2.06 (inactive) in test [3]; 3.56 (inactive) in [4]; 1.59 (inactive) in test [5]; 1.72 (inactive) in test [6]; 0.206 in test [7]. Besides, the z-score in test [8] was 1.3 (inactive); in test [9], 0.352 (inactive); in test [10] it was 1.23; in test [11], 1.02; in [12], 0.0714; in test [13], 0.702. Further, the z-score is -0.264 in test [14]; -1.55 in test [15]; -2.29 in [16]; 0.856 (inactive) in test [17]; -1.13 in [18]; -1.33 in test [19]. The z-score in test [20] is 0.2 (inactive). The same compound returned a composite z-score in test [2] of 0.13.

On to `C=C(CCCC)C(=O)CC[C@@H](OC(=O)c1ccccc1-c1ccccc1C(=O)O)c1cccc(OCCO)c1`, for which the z-score is -0.397 (inactive) in [1]; 22.3 (active) in test [3]; 4.27 (inactive) in test [4]; 1.11 (inactive) in test [5]; 0.896 (inactive) in [6]; -0.348 in test [7]. For the same compound, the z-score is 2.86 (inactive) in test [8]; -0.351 (inactive) in test [9]; -1.08 in [10]; 0.78 in test [11]; 1.12 in test [12]; 0.215 in test [13]. Moreover, the z-score was -3.41 in test [14]; -3.91 in test [15]; -1.88 in test [16]; 0.584 (inactive) in test [17]; -0.694 in test [18]; 0.0735 in [19]. Besides, the z-score in test [20] was 0.675 (inactive). Further, the composite z-score in [2] is -0.168.
